Shown are actives, neighbours in structure and some others; about 8% of the full set was active somewhere.
Lassa entry = qHTS for Inhibitors of binding or entry into cells for Lassa Virus. hit rate 4.1% among 18,000. Lassa virus pseudotyped entry inhibition, cell-based qHTS. Potency, µM (top dose mostly 49.2 µM), for the others: at the top dose activity change, negative = inhibition, most hits filed as inhibitors
Marburg entry = qHTS for Inhibitors of binding or entry into cells for Marburg Virus | Marburg virus pseudotype entry/binding inhibition, cell-based | Potency, µM (highest dose often 49.2 µM), inactives show at the top dose activity change, negative = inhibition, most hits filed as inhibitors | hit rate 6.5% among 18,000
Active calls of the source: *; u = inconclusive; x = not tested or not shown; ! = repeats disagree; [ ] = remark or other dose. Calls follow the shape of the full dose curve; tested in HEK293 cells. % is scaled to controls: 0 for no effect and ±100 for the full control effect; potency is read from the fitted curve at half-maximal effect.

SMILES	Lassa entry	Marburg entry
COc1ccccc1Nc1ncc(-c2ccccc2)o1	2%	10%
O=C(c1cccs1)N1C[C@@H](n2cc(C3CC3)nn2)[C@@H](O)C[C@@H]1c1ccc(Cl)cc1	-19%	-11%
COC(=O)N[C@@H](c1ccccc1)C(C(=O)OC)C(=O)OC	-9%[8.59 µM]	45%[8.59 µM]
CCN1C(=NCCc2cccnc2)NC(c2ccccc2)C(C(=O)OC)=C1C (stereo not given)	-8%[8.59 µM]	u
CC(C)CN[S+](=O)([O-])c1ccc(Br)cc1N1CCC[C@H]1CO	15%	14%
COc1c(C)c2c(c(O)c1C/C=C(\C)CCC(=O)OCCN1CCOCC1)C(=O)OC2	1.1µM*	1.1µM*
O=C(O)Cc1ccc(CCNS(=O)(=O)c2ccc(Cl)cc2)cc1	4%	9%
C=CCOC(=O)N[C@H](C(C(=O)OC)=C(C)NCc1ccccc1)c1cccc(C(F)(F)F)c1	31%[8.59 µM]	3%[8.59 µM]
CC1(C)CN(C2CCCCC2)C(=O)[C@@H]1CC(=O)Nc1ccccc1	-27%	-14%
CCCCCCC(=O)Cc1cc(OC)c(OC)cc1C=C(C(C)=O)C(=O)OC	17%[8.59 µM]	u
c1ccc2c(c1)Sc1ccccc1N2CCN1CCCC1	-28%	u
Nc1ncn([C@H]2O[C@@H](CO)[C@@H](O)[C@@H]2O)c(=O)n1	2µM*	3.2µM*
CCCCCCN1C[C@@H](O)[C@H](n2cc(COC(=O)c3ccccc3)nn2)C[C@H]1c1ccc(Cl)cc1	-24%	-12%
COc1cc(C(CCN2CCOCC2)c2c(OC)cc(OC)c3ccc(=O)oc23)cc(OC)c1OC (stereo not given)	-23%	-12%
NC(Cc1ccc(O)c(O)c1)C(=O)O (stereo not given)	-25%	1.6µM*
Cc1ccc(C(=O)NC2CC2)cc1-c1ccc2[nH]ncc2c1	x	-9%
CCCCCC(=O)N1C[C@H](n2cc(C3CC3)nn2)[C@@H](O)C[C@H]1c1ccccc1	-17%	23%
CC(C)[C@H]1COc2cc(Br)ccc2S(=O)(=O)N1C(=O)c1ccc(F)cc1F	-5%	26%
CCNC(C)Cc1cccc(C(F)(F)F)c1 (stereo not given)	2%	11%
COc1ccc(N2C(=O)N3[C@H](c4ccccc4)[C@@H](C)C[C@H]4c5ccccc5C[C@]43C2=O)cc1	4%[8.59 µM]	2%[8.59 µM]
Nc1nc(Cl)nc2c1ncn2C1OC(CO)C(O)C1F (stereo not given)	2.5µM*	2.8µM*
CN(C)Cc1ccccc1-c1ccc2ncnc(NCc3cccs3)c2c1	-5%	8.9µM*
CN(C)c1ccc(C(=C2C=CC(=[N+](C)C)C=C2)c2ccc(N(C)C)cc2)cc1	1.8µM*	1.4µM*
C[C@@H]1N[S+](=O)([O-])c2cccc(Cl)c2O[C@H]1c1ccccc1	u	33%
C=C(C)CCN1C(=O)NC(c2cccc(C(F)(F)F)c2)C(C(=O)OC)=C1C (stereo not given)	-10%[8.59 µM]	-19%[8.59 µM]
SMILES	Lassa entry	Marburg entry
COc1cc(-c2ccc(-[n+]3nc(-c4ccccc4)nn3-c3ccc([N+](=O)[O-])cc3)c(OC)c2)ccc1-[n+]1nc(-c2ccccc2)nn1-c1ccc([N+](=O)[O-])cc1	14µM*	14µM*
Clc1ccc2c(c1)N=C(N1CCNCC1)c1ccccc1N2	u	10µM*
CCOc1ccc2c(-c3ccnc(Nc4cccc(C(F)(F)F)c4)n3)cnn2n1	x	8.9µM*
COc1cc(/C=C\C(=O)N2CCC=CC2=O)cc(OC)c1OC	u	8.9µM*
OC1C=C2CCN3Cc4cc5c(cc4C(C1O)C23)OCO5 (stereo not given)	-28%	13µM*
CCCCCCN1C[C@H](O)[C@@H](n2cc(C3CC3)nn2)C[C@H]1c1ccc(Cl)cc1	-32%	u
C=C1C(=C/C=C2\CCC[C@]3(C)[C@@H]([C@H](C)CCCC(C)C)CC[C@@H]23)C[C@@H](O)C[C@@H]1O	16µM*	-15%
CC(C(=O)OC1CC2CCC(C1)N2C)c1ccc(Br)cc1 (stereo not given)	-11%	28µM*
CC1=C(C(=O)Nc2ccc3[nH]ncc3c2)C(c2ccc(Cl)c(Cl)c2)CC(=O)N1 (stereo not given)	17%	-18%
CC/C(=C(\c1ccccc1)c1ccc(OCCN(C)C)cc1)c1ccccc1	x	10µM*!
C=C[C@]1(C)C[C@@H](OC(=O)CO)[C@]2(C)[C@H](C)CC[C@]3(CCC(=O)[C@H]32)[C@@H](C)[C@@H]1O	-9%	0%
C=C(C)[C@]12C[C@@H](C)[C@@]34OC(Cc5ccccc5)(O[C@@H]1[C@@H]3C=C(COC(=O)Cc1cc(I)c(O)c(OC)c1)C[C@]1(O)C(=O)C(C)=C[C@@H]41)O2	18µM*	13µM*
CC(C)(C)n1nc(-c2ccc(Cl)cc2)c2c(N)ncnc21	6%	39%
CN1CC[C@@]23CCCCC2C1Cc1ccc(O)cc13 (stereo not given in full)	9%	-14%
CN1[C@@H]2CC[C@H]1CC(OC(=O)c1c[nH]c3ccccc13)C2 (stereo not given in full)	u	20µM*!
C=CCCN(Cc1ccc(C)cc1)S(=O)(=O)C=C	26%	19%
CCS(=O)(=O)N1CCC[C@H]2CN3CCc4cc(OC)ccc4[C@@H]3C[C@@H]21	-6%	3%
COCCN1C(=O)C2=C(C1=O)C1N(C)c3ccccc3[C@@]13C[C@@H](CO)N=C3N2 (stereo not given in full)	18%[8.59 µM]	25%[8.59 µM]
COc1cc2ncn(-c3cc(OCc4ccccc4C(F)(F)F)c(C(=O)N(C)C)s3)c2cc1OC	-17%	u
COc1ccccc1O	-13%[107 µM]	24%[107 µM]
CCN1C(=O)[C@@H]2[C@H]3[C@H](O)[C@H](O)CC(=NOC[C@@H](O)COCc4ccco4)[C@@H]3CC[C@H]2C1=O	1%[8.59 µM]	-22%[8.59 µM]
COc1ccc(O[C@H]2C=C[C@@H](c3ccccc3)O[C@H]2COC(=O)CCC(C)=NO[C@@H]2O[C@H](COC(C)=O)[C@@H](OC(C)=O)[C@H](OC(C)=O)[C@@H]2OC(C)=O)cc1	7%[8.59 µM]	-23%[8.59 µM]
CC(C)C[C@H](NC(=O)[C@@H](O)[C@H](N)Cc1ccccc1)C(=O)O	u	-10%
C[C@@H]1CC2=CCCC2[C@]2(O1)C(=O)N(Cc1ccc(Br)cc1)c1cccc(Br)c12 (stereo not given in full)	x	-25%[8.59 µM]
CC/C(=C(/CC)c1ccc(O)cc1)c1ccc(O)cc1	3.5µM*	u
SMILES	Lassa entry	Marburg entry
CC(CCC(=O)OC[C@H]1O[C@H](C#Cc2ccccc2)C=C[C@H]1Oc1ccc(C)cc1)=NOC[C@@H](O)[C@H]1O[C@@H]2OC(C)(C)O[C@H]2[C@@H]1O	x	-2%[8.59 µM]
CC(C)(C)C1(O)CCN2CC3c4ccccc4CCc4cccc(c43)C2C1 (stereo not given)	u	28µM*
COc1cccc(-c2c[nH]c3c(NN=Cc4ccncc4)ncnc23)c1	-65%	u
C=CCCOP1(=O)O[C@H](C=C)C[C@H](C=C)O1 (stereo not given in full)	-13%	-10%
COCc1cc(O)c(O)c(O)c1-c1c(COC)cc(O)c(O)c1O	-14%	7.9µM*
CN1CCN(CCCNc2nc3ccc(Oc4ccc(NC(=O)Nc5cc(C(F)(F)F)ccc5F)cc4)cc3[nH]2)CC1	61%	u
Cc1nc(Nc2ncc(C(=O)Nc3c(C)cccc3Cl)s2)cc(N2CCN(CCO)CC2)n1	u	13µM*
C#CCNc1ccc2c(c1)OC[C@H](C)NS2(=O)=O	x	8%
C=CCOC(=O)C(C(C)=O)[C@@H](NC(=O)OC)c1cccs1 (stereo not given in full)	-15%[8.59 µM]	-6%[8.59 µM]
O=C1[C@@H]2[C@@H](C(=O)N1CC(O)COCc1ccccc1)[C@H]1C=C[C@@H]2C1 (stereo not given in full)	-22%	7%
C#CCCCON=C1C[C@@H](O)[C@H](O)[C@H]2[C@@H]3C(=O)N(Cc4ccc5c(c4)OCO5)C(=O)[C@@H]3CC[C@H]12	3%[8.59 µM]	u
C=CCOC(=O)N[C@H](c1cccc(OC)c1)[C@H](C)C=CCC(=O)OC	x	15%[8.59 µM]
CC(C)C[C@H]1COc2cc(F)ccc2S(=O)(=O)N1	u	-21%
